Test results reported in PubChem BioAssay (NCATS).
Records with an inconclusive call do not appear. A number with no mark means an inactive call. Calls of active or inactive are those of the source. Calls come from the whole dose curve; as a rule, active = well fitted curve in the direction sought with a large enough effect; inconclusive = small, poorly fitted or top-dose-only effect, or another doubt; inactive = no such curve, though single readings can be large; an effect the other way counts as inactive or inconclusive.

Tested on: not listed separately
Test: P-glycoprotein substrates identified in KB-3-1 adenocarcinoma cell line, qHTS therapeutic library screen (AID 1346986);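 note: potency is for cytotoxicity meaning loss of cell viability; nearly all actives have a fitted effect of over 60% in size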
Details: KB-3-1 parental cells viability, CellTiter-Glo, 72 h; series mostly up to 44.5 µM; activity change, negative = cytotoxicity: at the top concentration
In short: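 72 h cell-killing screen, 500 cells/well, CellTiter-Glo luminescence. Paired lines KB-3-1/KB-8-5-11; P-gp dependence checked by tariquidar co-treatment and HEK-293 MDR-19 versus empty-vector cells.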
Potency is the fitted concentration of half-maximal effect.

| SMILES | Potency |
| --- | --- |
| C[C@@H]1COCCN1c1cc(C2(S(C)(=N)=O)CC2)nc(-c2ccnc3[nH]ccc23)n1 (stereo partly specified) | 6.51 µM (active) |
| COc1ccccc1-c1cc(Nc2cccc(CS(N)(=O)=O)c2)ncn1 | 11.6 µM (active) |
| Cc1[nH]c(/C=C2\C(=O)Nc3ccc(F)cc32)c(C)c1C(=O)NC[C@H](O)CN1CCOCC1 | 14.6 µM (active) |

Tested on: not listed separately
Test: P-glycoprotein substrates identified in KB-8-5-11 adenocarcinoma cell line, qHTS therapeutic library screen (AID 1346987); note: nearly all actives have a fitted effect of over 65% in size; for activity change, negative = cytotoxicity: % is set by controls: 0 for no effect and ±100 for the full control effect
Details: KB-8-5-11 (P-gp overexpressing) viability, CellTiter-Glo, 72 h; series mostly up to 44.5 µM; activity change, negative = cytotoxicity: at the top concentration
In short: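 Luminescence from CellTiter-Glo, read 5 min after addition, quantified survival of KB-8-5-11 (P-gp-overexpressing) cells exposed to compounds for 72 h. AC50 was derived from concentration-response curves.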

| SMILES | activity change, negative = cytotoxicity | Potency | outcome |
| --- | --- | --- | --- |
| O=C(NNc1ccccc1)c1ccncc1 | -9.36% |  |  |
| COc1cc(O)c(C(=O)CCc2ccc(O)cc2)c(O[C@@H]2O[C@H](CO)[C@@H](O)[C@H](O)[C@H]2O)c1 | -3.28% [at 17.3 µM] |  |  |
| O=C(Nc1ccc(F)cc1)N1CCc2ccccc2C1c1ccc(C(F)(F)F)cc1 (stereo unspecified) |  | 20.6 µM (active) |  |
| COc1ccccc1-c1cc(Nc2cccc(CS(N)(=O)=O)c2)ncn1 | 0.591% |  |  |
| CN1CCN(C(=O)c2ccc(Nc3nccc(-c4cccs4)n3)cc2Cl)CC1 |  | 18.4 µM (active) |  |
| Cn1nccc1Nc1nccc(-c2ccn([C@H](CO)c3ccc(Cl)c(F)c3)c(=O)c2)n1 | 4.79% |  |  |
| CC1(C)CC[C@]2(C(=O)OC3OC(CO)C(O)C(O)C3O)CC[C@]3(C)C(=CCC4[C@@]5(C)CC[C@H](OC6OC(C(=O)O)C(O)C(O)C6O)C(CO)(CO)C5CC[C@]43C)[C@@H]2C1 (stereo partly specified) |  |  | inactive [at 9.29 µM] |
| Nc1ncnc2c1ncn2[C@@H]1O[C@H](CO)C[C@H]1O |  | 0.001 µM (active) |  |
| O=[N+]([O-])c1ccc(-[n+]2nc(-c3ccccc3)nn2-c2ccc(I)cc2)cc1 |  | 18.4 µM (active) |  |
| C=C1/C(=C/C=C2\CCC[C@]3(C)[C@@H]([C@H](C)/C=C/C(=O)C4CC4)CC[C@@H]23)C[C@@H](O)C[C@@H]1O | -26.1% |  |  |

Tested on: not listed separately
Test: Confirmatory screen GU Rhodamine qHTS for Zika virus inhibitors qHTS (AID 1347157); note: nearly all actives have a fitted effect of over 70% in size
Details: purified enzyme assay, Rhodamine110 substrate fluorescence, 15 min; series mostly up to 114 µM; activity change, negative = inhibition: at the top concentration
In short: (§1)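 Enzyme 25 nM in Tris-HCl pH 8.0 + 0.01% Tween 20; compounds up to 114 microM, 15 min RT dark; + Rhod110 substrate 1.5 microM; read t0 and 15 min; delta fluorescence → % inhibition → 4-parameter Hill fit.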

| SMILES | Potency |
| --- | --- |
| O=C(NCc1ccc(Oc2ccccc2)cc1)c1nc(-c2cc(Br)c(O)c(Br)c2)no1 | 1.75 µM (active) |
| CC1CCC2C(=CCC(O)C2(C)C)C1(C)Cc1c(O)cc(CO)c(C=O)c1O (stereo unspecified) | 24.3 µM (active) |
| CC(=O)N1c2ccc(-c3ccc(C(=O)O)cc3)cc2C(Nc2ccc(Cl)cc2)CC1C (stereo unspecified) | 17.5 µM (active) |

Tested on: Zika virus NS2B-NS3 protease (unlinked complex)
Test: Primary screen GU Rhodamine qHTS for Zika virus inhibitors: Unlinked NS2B-NS3 protease assay (AID 1347159); note: nearly all actives have a fitted effect of over 60% in size; for activity change, negative = inhibition: % is set by controls: 0 for no effect and ±100 for the full control effect
Details: Recombinant ZIKV NS2B-NS3 protease, Rhodamine110 substrate fluorescence; series mostly up to 107 µM; activity change, negative = inhibition: at the top concentration
In short: as §1

| SMILES | activity change, negative = inhibition | Potency |
| --- | --- | --- |
| O=C(NNc1ccccc1)c1ccncc1 | 8.81% |  |
| COc1cc(O)c(C(=O)CCc2ccc(O)cc2)c(O[C@@H]2O[C@H](CO)[C@@H](O)[C@H](O)[C@H]2O)c1 | -27.7% [at 57.1 µM] |  |
| CN(CCCNC(=O)c1ccc2nc3c(c(Cl)c2c1)CCCC3)Cc1ccccc1 | 46.2% |  |
| O=C(NCc1ccc(Oc2ccccc2)cc1)c1nc(-c2cc(Br)c(O)c(Br)c2)no1 |  | 2.82 µM (active) |
| O=C(Nc1ccc(F)cc1)N1CCc2ccccc2C1c1ccc(C(F)(F)F)cc1 (stereo unspecified) | -21.8% |  |
| C=C(C)C(=O)OC1[C@@H]2C(=C)C(=O)O[C@@H]2C[C@@H](C)[C@@H]2C=CC(=O)[C@@]12C (stereo partly specified) | 29% |  |
| COc1ccccc1-c1cc(Nc2cccc(CS(N)(=O)=O)c2)ncn1 | 7.55% |  |
| CCN1CCN(Cc2ccc(-c3cc4c(NC(C)c5ccccc5)ncnc4[nH]3)cc2)CC1 (stereo unspecified) | 81.6% |  |
| CN1CCN(C(=O)c2ccc(Nc3nccc(-c4cccs4)n3)cc2Cl)CC1 | -26.4% |  |
| O=C1c2c(O[C@@H]3O[C@H](CO)[C@@H](O)[C@H](O)[C@H]3O)cc(O)cc2OC1(O)Cc1ccc(O)cc1 (stereo partly specified) | -22.6% [at 57.1 µM] |  |
| CCCCn1c(-c2ccccc2)nc(-c2ccccc2)c1CN(Cc1ccc2c(c1)OCO2)Cc1ccc2c(c1)OCO2 | -16% |  |
| Cc1ccc(C2(COC(=O)C(C)C)CO2)c(OC(=O)C(C)C)c1 (stereo unspecified) | 25.9% |  |
| CCC(C)n1cc(C)c2c(C(=O)NCc3c(C)cc(C)[nH]c3=O)cc(-c3ccc(N4CCNCC4)nc3)cc21 (stereo unspecified) | -1.64% |  |
| Cn1nccc1Nc1nccc(-c2ccn([C@H](CO)c3ccc(Cl)c(F)c3)c(=O)c2)n1 | 2.52% |  |
| Nc1ncnc2c1ncn2[C@@H]1O[C@H](CO)C[C@H]1O | -29.5% |  |
| O=[N+]([O-])c1ccc(-[n+]2nc(-c3ccccc3)nn2-c2ccc(I)cc2)cc1 | 7.68% |  |
| Cc1ccc(C(=O)N2CCN(c3ccc([N+](=O)[O-])cc3)CC2)cc1Cl | -13.6% |  |
| CC(=O)N1c2ccc(-c3ccc(C(=O)O)cc3)cc2C(Nc2ccc(Cl)cc2)CC1C (stereo unspecified) |  | 20 µM (active) |

Tested on: Zika virus NS2B-NS3 protease (linked construct)
Test: Primary screen NINDS Rhodamine qHTS for Zika virus inhibitors (AID 1347160); note: nearly all actives have a fitted effect of over 55% in size; for activity change, negative = inhibition: % is set by controls: 0 for no effect and ±100 for the full control effect
Details: purified NS2B-NS3 protease, Rhodamine110 substrate fluorescence; series mostly up to 57.1 µM; activity change, negative = inhibition: at the top concentration
In short: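 Enzyme (25 nM, linked NS2B-NS3) was preincubated 15 min with compound in 10 mM Tris-HCl pH 8.0, 0.01% Tween 20. Rhodamine110 substrate (1.5 microM) was then added and fluorescence read at start and after 15 min.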

| SMILES | activity change, negative = inhibition | Potency | outcome |
| --- | --- | --- | --- |
| CCCCn1ccc(N2CCC(c3ccccc3)CC2)c(Cl)c1=O | -13.8% |  |  |
| O=C(NNc1ccccc1)c1ccncc1 | 6% |  |  |
| COc1ccccc1NC(=O)Nc1ccc2ccccc2c1 | 21.4% |  |  |
| CC1OC2OC3C(OCC(O)C3O)OC(=O)C34CCC(C)(C)CC3C3=CCC5C6(C)CC(O)C(OC7OC(CO)C(O)C(O)C7OC7OCC(OC(=O)CC(C)(O)CC(=O)OC1C(OC1OCC(O)C(O)C1O)C2O)C(O)C7O)C(C)(CO)C6CCC5(C)C3(C)CC4O (stereo unspecified) | -17.1% [at 33.1 µM] |  |  |
| CCOC(=O)c1cnn(-c2ccc(NC(=O)C(Cl)=C(Cl)Cl)cc2)c1C(F)(F)F | -2.63% |  |  |
| COc1ccc(Cl)cc1[C@@]1(F)C(=O)Nc2cc(C(F)(F)F)ccc21 | -15% |  |  |
| CN(CCCNC(=O)c1ccc2nc3c(c(Cl)c2c1)CCCC3)Cc1ccccc1 | 117% |  |  |
| Cc1ccc2c(Nc3ccc(Cl)cc3)nccc2c1Nc1ncccc1-c1ncnc2nc[nH]c12 | 0.0856% |  |  |
| O=C(NCc1ccc(Oc2ccccc2)cc1)c1nc(-c2cc(Br)c(O)c(Br)c2)no1 |  | 2.51 µM (active) |  |
| O=C(Nc1ccc(F)cc1)N1CCc2ccccc2C1c1ccc(C(F)(F)F)cc1 (stereo unspecified) | -28.8% |  |  |
| CC(C)(C)c1ccc(-c2nc3ccccc3[nH]2)cc1 |  |  | inactive [at 33.1 µM] |
| C=C(C)C(=O)OC1[C@@H]2C(=C)C(=O)O[C@@H]2C[C@@H](C)[C@@H]2C=CC(=O)[C@@]12C (stereo partly specified) | 12.7% [at 33.1 µM] |  |  |
| COc1ccccc1-c1cc(Nc2cccc(CS(N)(=O)=O)c2)ncn1 | 11.7% |  |  |
| CC1CCC2C(=CCC(O)C2(C)C)C1(C)Cc1c(O)cc(CO)c(C=O)c1O (stereo unspecified) |  |  | inactive [at 33.1 µM] |
| CC1(C)CC23[C@@H]4CC(=O)[C@@H]2COC(=O)[C@@H]3CC[C@H]41 | 10.2% |  |  |
| CCN1CCN(Cc2ccc(-c3cc4c(NC(C)c5ccccc5)ncnc4[nH]3)cc2)CC1 (stereo unspecified) | 99.9% |  |  |

| SMILES | activity change, negative = inhibition | Potency | outcome |
| --- | --- | --- | --- |
| CN1CCN(C(=O)c2ccc(Nc3nccc(-c4cccs4)n3)cc2Cl)CC1 | 8.89% |  |  |
| Cn1cnc(-c2nccc3c(=O)[nH]c(OCCCC(F)(F)F)nc23)c1 | -21.2% |  |  |
| CC(C)[C@@H](C)/C=C/[C@@H](C)[C@H]1CC[C@H]2C3=CC=C4C[C@@H](O)CC[C@]4(C)C3=CC[C@]12C |  |  | inactive |
| OCC(Cc1ccccc1)Nc1nc(Oc2ccc3c(c2)CCC3)nc2c1ncn2Cc1ccc(-c2ccccc2)cc1 (stereo unspecified) | -24.6% |  |  |
| Cc1[nH]c(/C=C2\C(=O)Nc3ccc(F)cc32)c(C)c1C(=O)NC[C@H](O)CN1CCOCC1 | 21.2% |  |  |
| CCN(CCCOc1ccc2c(Nc3cc(CC(=O)Nc4cccc(F)c4)[nH]n3)ncnc2c1)CCOP(=O)(O)O | 23% |  |  |
| O=C1c2c(O[C@@H]3O[C@H](CO)[C@@H](O)[C@H](O)[C@H]3O)cc(O)cc2OC1(O)Cc1ccc(O)cc1 (stereo partly specified) | -5.02% [at 33.1 µM] |  |  |
| CCCCn1c(-c2ccccc2)nc(-c2ccccc2)c1CN(Cc1ccc2c(c1)OCO2)Cc1ccc2c(c1)OCO2 | 53.3% |  |  |
| CCC(C)n1cc(C)c2c(C(=O)NCc3c(C)cc(C)[nH]c3=O)cc(-c3ccc(N4CCNCC4)nc3)cc21 (stereo unspecified) | 43.5% |  |  |
| Cn1nccc1Nc1nccc(-c2ccn([C@H](CO)c3ccc(Cl)c(F)c3)c(=O)c2)n1 | 11.8% |  |  |
| CC1(C)CC[C@]2(C(=O)OC3OC(CO)C(O)C(O)C3O)CC[C@]3(C)C(=CCC4[C@@]5(C)CC[C@H](OC6OC(C(=O)O)C(O)C(O)C6O)C(CO)(CO)C5CC[C@]43C)[C@@H]2C1 (stereo partly specified) | 26.2% [at 15.1 µM] |  |  |
| Nc1ncnc2c1ncn2[C@@H]1O[C@H](CO)C[C@H]1O | -0.204% |  |  |
| O=[N+]([O-])c1ccc(-[n+]2nc(-c3ccccc3)nn2-c2ccc(I)cc2)cc1 |  |  | inactive |
| O=C(NC(NC(=S)Nc1ccc(F)c([N+](=O)[O-])c1)C(Cl)(Cl)Cl)C(c1ccccc1)c1ccccc1 (stereo unspecified) | 4.68% [at 15.1 µM] |  |  |
| Cc1ccc(C(=O)N2CCN(c3ccc([N+](=O)[O-])cc3)CC2)cc1Cl | -8.14% |  |  |
| CC(=O)N1c2ccc(-c3ccc(C(=O)O)cc3)cc2C(Nc2ccc(Cl)cc2)CC1C (stereo unspecified) |  | 8.91 µM (active) |  |
